Source: PubChem BioAssay (NCATS)
Results filed as inconclusive are left out. Calls of active or inactive are those of the source. Unless noted, calls follow the shape of the dose curve; as a rule, active = well fitted curve in the direction sought with a large enough effect; inconclusive = small, poorly fitted or top-dose-only effect, or another doubt; inactive = no such curve, though single readings can be large; an effect the other way counts as inactive or inconclusive.

Columns and labels:
[1] = target: Glucocorticoid receptor (Homo sapiens) (UniProt P04150); test: GR-GFP Redistribution (AID 450;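 active = compounds whose dose series gives a full or clear partial fitted curve of increased nuclear translocation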; also: potency is read from the fitted curve at half-maximal effect); details: U2OS GR-GFP nuclear translocation, laser cytometry, 2 h
Glucocorticoid receptor (Homo sapiens), sequence (P04150 whole entry, looked up, the tested form may be a part): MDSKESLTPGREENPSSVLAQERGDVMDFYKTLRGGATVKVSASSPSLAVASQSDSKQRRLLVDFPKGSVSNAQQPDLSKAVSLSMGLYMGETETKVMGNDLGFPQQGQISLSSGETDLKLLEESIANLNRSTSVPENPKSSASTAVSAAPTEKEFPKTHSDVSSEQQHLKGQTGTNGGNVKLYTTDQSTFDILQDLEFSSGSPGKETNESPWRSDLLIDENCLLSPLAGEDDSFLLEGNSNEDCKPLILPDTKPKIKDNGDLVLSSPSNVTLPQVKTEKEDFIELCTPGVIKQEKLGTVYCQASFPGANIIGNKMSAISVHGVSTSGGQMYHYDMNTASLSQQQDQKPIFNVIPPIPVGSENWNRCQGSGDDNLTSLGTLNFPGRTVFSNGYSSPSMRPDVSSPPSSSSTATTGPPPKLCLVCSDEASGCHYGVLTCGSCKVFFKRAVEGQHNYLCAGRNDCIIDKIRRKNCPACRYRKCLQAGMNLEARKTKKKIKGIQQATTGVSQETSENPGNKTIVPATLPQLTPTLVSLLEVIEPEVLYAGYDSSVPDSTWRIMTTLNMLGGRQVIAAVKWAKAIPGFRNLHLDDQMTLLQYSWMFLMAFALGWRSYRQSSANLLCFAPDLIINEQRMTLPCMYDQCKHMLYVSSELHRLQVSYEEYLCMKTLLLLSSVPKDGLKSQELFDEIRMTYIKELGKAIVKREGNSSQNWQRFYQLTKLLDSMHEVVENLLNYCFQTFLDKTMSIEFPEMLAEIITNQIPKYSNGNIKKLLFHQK

[2] = target: Glucocorticoid receptor (Homo sapiens) (UniProt P04150); test: GR-EFC Redistribution (AID 451; calls by dose curve; also: potency is read from the fitted curve at half-maximal effect); details: CHO-K1 GR-EFC translocation, beta-gal luminescence, 2 h
Summary of the method: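 Translocation of GR-ED fusion to nuclear EA restores b-gal, read by luminescence after 1 h room-temperature detection. Engineered CHO-K1 biosensor cells, 1,000/well, exposed 2 h at 37 C to titrations up to 46 uM final.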

[3] = target: DNA dC->dU-editing enzyme APOBEC-3G (Homo sapiens) (UniProt Q9HC16); test: qHTS for inhibitors of Vif-A3G interactions: Validation (AID 588379); details: Vif-A3G protein interaction assay; series mostly up to 46.1 µM
DNA dC->dU-editing enzyme APOBEC-3G (Homo sapiens), sequence (Q9HC16 whole entry, looked up): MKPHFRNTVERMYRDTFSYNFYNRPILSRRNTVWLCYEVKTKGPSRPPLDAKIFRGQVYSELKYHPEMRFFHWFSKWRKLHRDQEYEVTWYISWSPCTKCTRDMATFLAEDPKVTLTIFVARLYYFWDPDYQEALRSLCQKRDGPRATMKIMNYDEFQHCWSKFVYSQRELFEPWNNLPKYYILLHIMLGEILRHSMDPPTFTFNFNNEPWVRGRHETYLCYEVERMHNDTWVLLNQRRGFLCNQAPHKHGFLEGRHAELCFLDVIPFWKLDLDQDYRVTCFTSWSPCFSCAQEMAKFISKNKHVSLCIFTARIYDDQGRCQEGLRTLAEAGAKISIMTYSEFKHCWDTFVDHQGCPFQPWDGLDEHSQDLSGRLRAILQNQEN
Summary of the method: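 HeLa cells stably expressing Vif and A3G-eYFP, 700 cells/well, incubated overnight at 37 deg C, then exposed to compound overnight at 37 deg C. Inhibition of Vif-mediated degradation read as increased yellow fluorescence (Ex 488/Em 500-530) by laser-scanning cytometry.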

[4] = test system: Zika virus NS2B-NS3 protease; test: Primary screen GU AMC qHTS for Zika virus inhibitors (AID 1347154); details: Zika NS2B-NS3 unlinked protease, AMC fluorogenic substrate; series mostly up to 54.1 µM; also: nearly all actives have a fitted effect of over 70% in size
Summary of the method: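 Fluorogenic AMC-substrate cleavage by noncovalent NS2B-NS3 protease complex (25 nM, pH 8.0 Tris buffer with Tween 20) followed for 15 minutes at room temperature (~20% conversion). Percent inhibition from ex340/em450 signal change, fitted by 4-parameter Hill equation.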

[5] = target: Mitogen-activated protein kinase 10 (Mus musculus) (UniProt Q61831); test: JNK3 AlphaScreen Assay (AID 530; active = well fitted curve in either direction with a large enough effect, not every such curve was filed as active;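 also: kinase came from lysate of stimulated human HepG2 cells; signal reports phosphorylation of biotinylated GST-cJun 1-79 at Ser73 with 10 µM ATP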); details: JNK3 lysate, c-Jun phosphorylation; series mostly up to 57.1 µM
Summary of the method: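 Compound titrations were preincubated 15 minutes at room temperature with substrate, antibody and pre-activated JNK3-containing HepG2 lysate. Reactions were started with 10 uM ATP and stopped with EDTA-containing bead buffer for AlphaScreen detection.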

[6] = target: Cytochrome P450 3A4 (Homo sapiens) (UniProt P08684); test: qHTS Assay for Inhibitors and Substrates of Cytochrome P450 3A4 (AID 884); details: recombinant CYP3A4, Luciferin-PPXE luminescence; series mostly up to 57.1 µM; also: potency is read from the fitted curve at half-maximal effect; nearly all actives have a fitted effect of over 50% in size
Cytochrome P450 3A4 (Homo sapiens), sequence (P08684 whole entry, looked up): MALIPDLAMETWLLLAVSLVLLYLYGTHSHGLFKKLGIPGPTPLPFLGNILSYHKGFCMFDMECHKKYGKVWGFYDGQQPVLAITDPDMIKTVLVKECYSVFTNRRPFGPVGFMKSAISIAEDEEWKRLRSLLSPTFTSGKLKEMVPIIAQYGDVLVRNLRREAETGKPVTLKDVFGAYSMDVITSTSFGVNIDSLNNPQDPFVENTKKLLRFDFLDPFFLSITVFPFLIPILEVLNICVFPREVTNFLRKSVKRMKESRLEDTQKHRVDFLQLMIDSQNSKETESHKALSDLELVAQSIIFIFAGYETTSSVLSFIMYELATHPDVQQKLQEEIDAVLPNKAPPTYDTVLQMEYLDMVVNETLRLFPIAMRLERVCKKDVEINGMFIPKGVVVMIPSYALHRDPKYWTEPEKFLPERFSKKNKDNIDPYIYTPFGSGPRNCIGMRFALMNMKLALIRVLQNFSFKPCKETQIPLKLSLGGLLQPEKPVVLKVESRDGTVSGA
Summary of the method: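 20 nM human CYP3A4 with 25 uM Luciferin-PPXE (at KM) in 200 mM KPO4, preincubated 10 min with compound; NADPH regeneration started a 60 min RT reaction. Luciferin detected by luminescence, normalized to 57 uM ketoconazole as full inhibition.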

[7] = target: Cytochrome P450 3A4 (Homo sapiens) (UniProt P08684); test: qHTS Assay for Activators of Cytochrome P450 3A4 (AID 885); details: recombinant CYP3A4, Luciferin-PPXE luminescence, 60 min; series mostly up to 57.1 µM; also: nearly all actives have a fitted effect of over 65% in size
Summary of the method: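 Signal was normalized against complete inhibition by 57 uM ketoconazole. The reaction used 20nM CYP3A4 with 25uM Luciferin-PPXE, 10-min compound preincubation and a 60-min NADPH-supported step at RT.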

[8] = target: Cytochrome P450 2C9 (Homo sapiens) (UniProt P11712); test: qHTS Assay for Inhibitors and Substrates of Cytochrome P450 2C9 (AID 883); details: recombinant CYP2C9, luciferin-H luminescence, 60 min; series mostly up to 57.1 µM; also: nearly all actives have a fitted effect of over 60% in size; also: potency is read from the fitted curve at half-maximal effect
Cytochrome P450 2C9 (Homo sapiens), sequence (P11712 whole entry, looked up): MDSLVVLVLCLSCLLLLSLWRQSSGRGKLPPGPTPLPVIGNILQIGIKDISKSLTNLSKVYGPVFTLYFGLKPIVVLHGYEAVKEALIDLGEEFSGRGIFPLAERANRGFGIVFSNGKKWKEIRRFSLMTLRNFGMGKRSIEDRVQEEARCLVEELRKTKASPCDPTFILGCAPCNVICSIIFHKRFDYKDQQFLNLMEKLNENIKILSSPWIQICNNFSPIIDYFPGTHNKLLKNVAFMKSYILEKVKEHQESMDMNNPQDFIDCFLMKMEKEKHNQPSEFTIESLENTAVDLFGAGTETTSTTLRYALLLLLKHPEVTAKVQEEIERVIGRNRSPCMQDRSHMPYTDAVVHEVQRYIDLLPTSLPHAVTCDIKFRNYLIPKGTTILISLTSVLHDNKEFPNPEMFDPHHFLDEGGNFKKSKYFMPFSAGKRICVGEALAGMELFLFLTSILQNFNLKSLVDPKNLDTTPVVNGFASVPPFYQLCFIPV
Summary of the method: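 Turnover of Luciferin-H (100uM, KM) by 10nM human CYP2C9 was measured over 60 min at 37C with NADPH regeneration; inhibitors and some substrates reduce luminescence. Data normalized to sulphaphenazole 57uM.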

[9] = target: Cytochrome P450 2D6 (Homo sapiens) (UniProt P10635); test: qHTS Assay for Inhibitors and Substrates of Cytochrome P450 2D6 (AID 891); details: recombinant CYP2D6, luciferin-ME EGE luminescence; series mostly up to 57.1 µM; also: potency is read from the fitted curve at half-maximal effect; nearly all actives have a fitted effect of over 60% in size
Cytochrome P450 2D6 (Homo sapiens), sequence (P10635 whole entry, looked up): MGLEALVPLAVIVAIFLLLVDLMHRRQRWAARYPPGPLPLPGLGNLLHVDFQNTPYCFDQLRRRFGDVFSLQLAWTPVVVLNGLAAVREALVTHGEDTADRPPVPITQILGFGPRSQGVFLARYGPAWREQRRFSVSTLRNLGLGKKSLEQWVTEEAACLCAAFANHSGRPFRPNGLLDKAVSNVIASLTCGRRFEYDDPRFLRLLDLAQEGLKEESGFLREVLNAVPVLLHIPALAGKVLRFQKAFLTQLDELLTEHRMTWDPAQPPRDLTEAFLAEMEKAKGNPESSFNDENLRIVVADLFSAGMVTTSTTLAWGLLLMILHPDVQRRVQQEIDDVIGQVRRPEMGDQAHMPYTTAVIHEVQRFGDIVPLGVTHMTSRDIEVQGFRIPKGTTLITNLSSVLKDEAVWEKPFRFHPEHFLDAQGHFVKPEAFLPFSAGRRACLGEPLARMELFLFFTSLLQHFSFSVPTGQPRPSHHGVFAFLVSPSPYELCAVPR
Summary of the method: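 Human CYP2D6 (5 nM) with 30 uM Luciferin-ME EGE (at Km) in 100 mM KPO4, compound preincubated 10 min, then NADPH regeneration system for 60 min at room temperature. Luciferin read by luminescence; normalized to 1.43 uM quinidine.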

[10] = target: Ubiquitin carboxyl-terminal hydrolase 1 (Homo sapiens) (UniProt O94782); test: Inhibitors of USP1/UAF1: Pilot qHTS (AID 504865); details: purified USP1/UAF1, Ub-rhodamine cleavage fluorescence; series mostly up to 114 µM; also: nearly all actives have a fitted effect of over 35% in size; also: potency is read from the fitted curve at half-maximal effect
Ubiquitin carboxyl-terminal hydrolase 1 (Homo sapiens), sequence (O94782 whole entry, looked up): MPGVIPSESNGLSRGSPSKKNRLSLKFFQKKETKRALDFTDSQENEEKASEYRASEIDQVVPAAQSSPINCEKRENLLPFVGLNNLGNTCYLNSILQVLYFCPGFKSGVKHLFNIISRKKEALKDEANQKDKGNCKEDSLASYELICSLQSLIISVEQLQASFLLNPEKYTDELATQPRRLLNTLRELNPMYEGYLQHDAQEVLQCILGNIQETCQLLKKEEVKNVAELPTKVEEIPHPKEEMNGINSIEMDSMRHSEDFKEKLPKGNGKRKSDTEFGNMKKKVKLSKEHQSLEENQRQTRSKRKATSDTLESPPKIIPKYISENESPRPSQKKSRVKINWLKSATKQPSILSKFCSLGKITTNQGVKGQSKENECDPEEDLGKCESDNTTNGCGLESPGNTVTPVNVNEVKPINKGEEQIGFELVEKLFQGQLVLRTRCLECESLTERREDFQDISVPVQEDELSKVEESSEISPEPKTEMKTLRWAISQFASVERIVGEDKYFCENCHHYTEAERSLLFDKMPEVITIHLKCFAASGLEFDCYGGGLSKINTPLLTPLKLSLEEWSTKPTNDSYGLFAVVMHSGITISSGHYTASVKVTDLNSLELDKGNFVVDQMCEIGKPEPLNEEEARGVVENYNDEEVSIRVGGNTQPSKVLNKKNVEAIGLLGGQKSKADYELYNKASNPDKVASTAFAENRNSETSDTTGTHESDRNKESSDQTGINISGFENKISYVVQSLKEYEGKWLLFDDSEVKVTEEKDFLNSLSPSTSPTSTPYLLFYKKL
Summary of the method: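 Enzyme-free wells gave the negative control, while test wells held 1nM USP1/UAF1 preincubated with compound for 15 min at room temperature. Ub-Rho at 150nM final started the reaction, and fluorescence at 480/540 nm was recorded kinetically.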

[11] = target: 3',5'-cyclic-AMP phosphodiesterase 4B (Homo sapiens) (UniProt Q07343); test: qHTS Assay for Inhibitors of PDE-IV (AID 607; active = well fitted activation curve with a large enough effect in the main read-out, with a control signal flat, not every such curve was filed as active); details: HEK293 ACTOne CNG channel cells, membrane potential fluorescence; series mostly up to 22.9 µM
3',5'-cyclic-AMP phosphodiesterase 4B (Homo sapiens), sequence (Q07343 whole entry, looked up): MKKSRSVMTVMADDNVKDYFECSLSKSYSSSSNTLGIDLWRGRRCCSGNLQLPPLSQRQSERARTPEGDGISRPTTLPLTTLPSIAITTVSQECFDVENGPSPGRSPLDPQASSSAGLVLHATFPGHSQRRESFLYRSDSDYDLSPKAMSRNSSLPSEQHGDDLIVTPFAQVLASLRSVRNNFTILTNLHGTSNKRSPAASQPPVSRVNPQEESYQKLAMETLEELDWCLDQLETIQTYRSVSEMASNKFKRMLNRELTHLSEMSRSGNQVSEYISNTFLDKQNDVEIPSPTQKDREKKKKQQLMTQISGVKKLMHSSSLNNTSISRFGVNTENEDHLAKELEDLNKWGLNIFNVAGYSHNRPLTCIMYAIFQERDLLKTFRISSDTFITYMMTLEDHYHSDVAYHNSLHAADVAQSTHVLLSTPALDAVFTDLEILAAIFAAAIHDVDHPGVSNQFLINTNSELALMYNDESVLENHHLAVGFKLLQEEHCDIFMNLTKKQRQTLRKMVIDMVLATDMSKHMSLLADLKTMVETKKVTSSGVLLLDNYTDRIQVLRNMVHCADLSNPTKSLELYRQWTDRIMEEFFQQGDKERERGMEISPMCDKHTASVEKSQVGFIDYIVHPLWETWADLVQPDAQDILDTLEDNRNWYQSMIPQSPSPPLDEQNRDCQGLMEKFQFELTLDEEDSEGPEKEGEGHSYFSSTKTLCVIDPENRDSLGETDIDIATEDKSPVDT
Summary of the method: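 Cell-based read-out of cAMP via a modified cyclic nucleotide-gated channel and membrane potential dye (535/590 nm) in HEK293 cells expressing PDE4 endogenously. Compounds tested up to 22.9 uM final; 100 uM RO 20-1724 reference.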

[12] = qHTS for Inhibitors of the vitamin D receptor (VDR): Hit Validation using a Texas Red Assay (AID 602201); details: VDR coregulator binding, Texas Red fluorescence polarization; agonist-bound VDR ligand-binding domain; also: potency is read from the fitted curve at half-maximal effect
Summary of the method: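 After a 2-hour room-temperature incubation, polarization of Texas-Red emission was read (Ex 595 nm/Em 615 nm). Final mix contained 7 nM Texas Red, 1.5 uM VDR-LBD and LG19078.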

[13] = target: Cytochrome P450 2C19 (Homo sapiens) (UniProt P33261); test: qHTS Assay for Inhibitors and Substrates of Cytochrome P450 2C19 (AID 899); details: recombinant CYP2C19, luciferin-H EGE luminescence; series mostly up to 57.1 µM; also: potency is read from the fitted curve at half-maximal effect; nearly all actives have a fitted effect of over 60% in size
Cytochrome P450 2C19 (Homo sapiens), sequence (P33261 whole entry, looked up): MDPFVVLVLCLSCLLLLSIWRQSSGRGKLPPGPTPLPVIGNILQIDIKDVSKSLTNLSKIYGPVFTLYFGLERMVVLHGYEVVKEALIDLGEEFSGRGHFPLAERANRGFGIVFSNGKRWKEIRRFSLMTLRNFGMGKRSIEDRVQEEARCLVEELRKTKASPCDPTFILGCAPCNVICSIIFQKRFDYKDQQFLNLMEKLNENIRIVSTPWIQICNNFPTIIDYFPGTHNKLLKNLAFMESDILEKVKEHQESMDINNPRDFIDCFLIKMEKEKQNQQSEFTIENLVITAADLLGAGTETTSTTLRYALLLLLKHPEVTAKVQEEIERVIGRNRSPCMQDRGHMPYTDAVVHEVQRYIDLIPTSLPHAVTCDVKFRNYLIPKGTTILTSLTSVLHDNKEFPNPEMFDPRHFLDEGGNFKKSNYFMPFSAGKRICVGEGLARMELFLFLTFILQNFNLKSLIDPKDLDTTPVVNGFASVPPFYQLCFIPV
Summary of the method: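 Reactions contain 5nM enzyme, 10uM Luciferin-H EGE (KM) and 50mM KPO4; compound preincubates 10 min at 37C, NADPH regeneration starts turnover for 60 min. Luminescence after detection reagent gives activity.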

Measured: Potency

CC(C)(C)c1cc(O)c(C(C)(C)C)cc1O
inactive: [1] > 46 µM | [2] > 46 µM | [3] | [4]

C[C@@]12CC[C@@H]3c4ccc(O)cc4C[C@H](CCCCCCCCCS(=O)CCCC(F)(F)C(F)(F)F)[C@H]3[C@@H]1CC[C@@H]2O (stereo not given in full)
inactive: [1] > 46 µM | [2] > 46 µM | [5] | [3] | [4]

CCCCCS(=O)(=O)CCCCCCCCCCn1c(-c2ccc(O)cc2)c(C)c2cc(O)ccc21
active: [6] 0.631 µM
inactive: [7] | [4]

CCCCCCCC/C=C\CCCCCCCC(=O)N[C@@H](CO)Cc1ccc(O)cc1
active: [9] 0.126 µM | [10] 22.4 µM
inactive: [1] > 46 µM | [2] > 46 µM | [8] | [7] | [3] | [4]

COc1cc2c(cc1OC)-c1cc3nc4ccccc4nc3n1C(C)(C)C2
inactive: [1] > 46 µM | [2] > 46 µM | [11] | [3] | [4]
active: [12] 12.6 µM

CNc1ncnc2c1ncn2[C@H]1C[C@H](OP(=O)(O)O)[C@H](COP(=O)(O)O)O1
inactive: [1] > 46 µM | [2] > 46 µM | [5] | [10] | [3] | [4]

CCCCCN=c1ccn(Cc2ccccc2)c2ccccc12
active: [8] 0.316 µM | [13] 0.251 µM
inactive: [1] > 46 µM | [2] > 46 µM | [7] | [3] | [4]

Cc1cccc(CCN2CCC(C(=O)c3ccc(NS(C)(=O)=O)cc3)CC2)n1
inactive: [10] | [3] | [4]

CN1[C@H](CC(=O)c2ccccc2)CCC[C@H]1C[C@H](O)c1ccccc1
inactive: [10] | [3] | [4]

Cc1c[nH]c(=O)n(CCCN2CCN(c3ccccc3OCC(F)(F)F)CC2)c1=O
inactive: [1] > 46 µM | [2] > 46 µM | [5] | [11] | [10] | [3] | [4]

O=C1c2ccccc2C(Cc2ccnc(F)c2)(Cc2ccnc(F)c2)c2ccccc21
active: [6] 15.8 µM
inactive: [7] | [4]
